Assay results as given in paper PMC7819943, “Rice protein-binding microarrays: a tool to detect cis-acting elements near promoter regions in rice”.
In all, about 68,000 sequences were measured (“fluorescence intensity (a.u.)”: median about 9,100, highest 2% from about 16,000 on). Only a selection was taken, and the highest values are over-represented in it overall.

These sequences were tested against OsWRKY34 (Oryza sativa, UniProt Q0JBA9 1-250) (assay: protein-binding microarray (RPBM); PBS, 2% BSA, 51.3 ng/ul salmon testes DNA, 50 uM zinc acetate, 200 nM TF, 25 C, 1 h; high values mean tight binding). Conditions: protein: recombinant; tags: N-terminal polyhistidine and DsRed monomer fusion (pET32a); label: CyDye5-dUTP incorporated in the synthesized complementary strand; 3' TTTTT single-stranded linker to array surface; dsDNA, one strand shown.
Sequence of OsWRKY34 (Q0JBA9 entry or part of it): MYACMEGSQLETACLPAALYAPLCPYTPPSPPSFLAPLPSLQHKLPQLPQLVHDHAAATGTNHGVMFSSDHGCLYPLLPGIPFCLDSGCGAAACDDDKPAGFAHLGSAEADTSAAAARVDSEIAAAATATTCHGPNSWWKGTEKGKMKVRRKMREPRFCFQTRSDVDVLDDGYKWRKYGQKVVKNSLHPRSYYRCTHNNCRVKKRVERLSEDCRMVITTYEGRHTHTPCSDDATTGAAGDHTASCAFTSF
Procedure, shortened: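 Ni–NTA purification followed expression in E. coli BL21-CodonPlus of transcription factors fused N-terminally to a polyhistidine tag and DsRed. At 200 nM in PBS with 2% BSA, salmon testes DNA and 50 µM zinc acetate, the protein was incubated for 1 h at 25 °C with a custom Agilent array that had been primer-extended with Cy5-dUTP and blocked with 2% BSA. After washing, the array was read on an Axon 4000B scanner. The binding signal is per-feature fluorescence intensity in arbitrary units.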
With “ACTCATGGATGCAGGTCCACCTACATACGTACTACCACAACGGAGTCACCTAGTGCAG” the binding signal was 8570 fluorescence intensity (a.u.). “TCCACTTCCAACATCTACTATCTTTTCTCACGCTTTTTCCCGGAGTCACCTAGTGCAG” was tested, and the binding signal was 8630 fluorescence intensity (a.u.). For “TTGGGAGGGTTTTTCACGTTAAATCTCGTGTCTTCTGTAACGGAGTCACCTAGTGCAG”, the binding signal was 29500 fluorescence intensity (a.u.). “CTACTATCATATTTTTTAATAGATGACTCCGTTGACTTTTCGGAGTCACCTAGTGCAG” was tested, and the binding signal was 16800 fluorescence intensity (a.u.). With “AGAGACTGGTGATGGACTTTACTCTTTTCTTCTCCAACACCGGAGTCACCTAGTGCAG” the binding signal was 8330 fluorescence intensity (a.u.). With “CAAACCTGTGTACTTTCTACGTGTTTTTTCTATGTTTCCGCGGAGTCACCTAGTGCAG” the binding signal was 12100 fluorescence intensity (a.u.). “TGACTTTTTAGCATATGTTTGACCGCTCGTCTTATTCAAACGGAGTCACCTAGTGCAG” was tested, and the binding signal was 8220 fluorescence intensity (a.u.). For “CTGGTTCGGGAATTTCTGGGTGTATAGGGAAATAATTTATCGGAGTCACCTAGTGCAG”, the binding signal was 8060 fluorescence intensity (a.u.). In the case of “TTTCTTGGCTGGTTTGGTTGTGGATTGGATTGGATTGGGTCGGAGTCACCTAGTGCAG”, the binding signal is reported as 16100 fluorescence intensity (a.u.). With “CTTTTGTGCTCATCTGAACTTCTGAAGTATCATAAAGAAGCGGAGTCACCTAGTGCAG” the binding signal was 31400 fluorescence intensity (a.u.). “TCGGAGTGGGGAGATGGTGTCGGGGTGCTGGGTTTCCGGGCGGAGTCACCTAGTGCAG” was tested, and the binding signal was 13100 fluorescence intensity (a.u.). For “TGTTTTGTGGGGAGGGGTGTACATATACAACTTAGTACTCCGGAGTCACCTAGTGCAG”, the binding signal was 20300 fluorescence intensity (a.u.). For “ATAAACATTGACTCGCCGGAGTAGTTTTGAAACGTTTGACCGGAGTCACCTAGTGCAG”, the binding signal was 9180 fluorescence intensity (a.u.). With “TGTTTTATTTTTAGGATACTTCTACCTTTTTTCGCTTTGACGGAGTCACCTAGTGCAG” the binding signal was 9510 fluorescence intensity (a.u.). “CCCACACTTCTCCCGTTCTCCTGGAGGAAGACGACACCCACGGAGTCACCTAGTGCAG” was tested, and the binding signal was 8150 fluorescence intensity (a.u.). In the case of “GCTCTCTTCTCGCCGCCTCGGCCTCGCCGCCGTGGCCGCCCGGAGTCACCTAGTGCAG”, the binding signal is reported as 9500 fluorescence intensity (a.u.). With “GCTGTGGGTAGGCCGGCGCCGCCGGCCGACGGGTGGGGAGCGGAGTCACCTAGTGCAG” the binding signal was 8420 fluorescence intensity (a.u.). “GTTGTCGGTGTGTGGGTGGTGATATATTTTTTTAACTGGTCGGAGTCACCTAGTGCAG” was tested, and the binding signal was 9020 fluorescence intensity (a.u.). In the case of “AAACGTCAAAAGACTCAAAACCCAAAACCCGCGTGCTGACCGGAGTCACCTAGTGCAG”, the binding signal is reported as 8030 fluorescence intensity (a.u.). For “ACATTAACTAAATGGTGGAGGGCAGGGGTTCGTCTTTCTTCGGAGTCACCTAGTGCAG”, the binding signal was 13600 fluorescence intensity (a.u.). In the case of “TTACTTGTACTGTTTGACTATTCGTCTTATTCCAAAAAAACGGAGTCACCTAGTGCAG”, the binding signal is reported as 8820 fluorescence intensity (a.u.). With “GCGCGGCGCGGCGGGACGGGGTGGGGCGAGGGCAGCAGCGCGGAGTCACCTAGTGCAG” the binding signal was 8520 fluorescence intensity (a.u.). In the case of “TGCTCTTTTTTTCTTGATTATAACCTTCCGGGGTAGTTTTCGGAGTCACCTAGTGCAG”, the binding signal is reported as 8720 fluorescence intensity (a.u.).
